# The campaign covered roughly 320,000 compounds. About 620 (0.19%) were called active. About 6% were inconclusive and are not listed. No stated cut-off is given here; in the data, active means activation above about 80%; inconclusive means between about 30% and that limit; inactive means weaker than that. Shown is part of a subset that was picked to be rich in actives.
# Molecular target: Transient receptor potential cation channel subfamily V member 1 (Homo sapiens) (UniProt Q8NER1)
# Assay: HTS Assay for Compounds that Act as Agonists of the Vanilloid Receptor 1; further: 0% is about no effect
# Conditions: TRPV1-expressing cells, Fluo-8 calcium influx, agonist mode; at 8.33 µM; stronger effect = higher value
# Description: The transient receptor potential ion channel, family V, number 1, (TRPV1) is one of the most important molecular transducers of painful stimuli and a potential target for analgesic drug development. Although recent clinical trials with orthosteric antagonists have not produced a successful drug because of a hyperthermia side effect and their tendency to block thermal noxious pain, this ion channel is undeniably well placed in the pain pathway, and the idea of blocking pain signals before they enter the CNS is an excellent concept and of proven efficacy when TRPV1 agonists are used. We propose a new approach involving allosteric modulation to impose an activity-dependent constraint within the context of inflammation and tissue damage that would alter the responsiveness of the channel in a way that an orthosteric vanilloid antagonist cannot achieve. We believe that the allosteric modulator approach has not been explored for this target. The main goal of this proposal is to identify additional, new, potent allosteric modulators of TRPV1 that can be used to investigate TRPV1 function. Our recent report provides evidence of proof of concept, but the compounds are just at the edge of utility in terms of potency. […] The question of whether they can be used as analgesic agents is complex, but if suitable compounds are identified then testing for analgesic properties will be conducted. NIH Chemical Genomics Center [NCGC] NIH Molecular Libraries Probe Centers Network [MLPCN] MLPCN Grant: MH089480-1A1 Assay Submitter (PI): Michael Iadarola, National Institute of Dental and Cranofacial Research
# Upon TRPV1 activation in TRPV1 cells, the channel opens and extracellular cations flow through the channel into the cytosol. A calcium binding dye (Fluo-8) becomes fluorescent when bound to calcium. This dye is pre-loaded into cells and is used as a marker for calcium influx. The amount of accumulated calcium is precisely quantified using the FDSS kinetic reader and the calcium dye. For the HTS assay, freshly prepared cells are plated at a density of 2000/well in 3 ul medium in 1536-well plates and cultured overnight at 35.5C. Cells will be loaded with 1 ul of the homogeneous calcium dye (ABD Bioquest) at room temperature for 40 to 90 minutes. Plates will be loaded into the FDSS kinetic reader and a 1 sec / cycle for 10 second baseline signal will be measured. Compound library will then be added with a pintool at 23 nl and measured kinetically for 3 minutes. This portion of the read is considered the agonist portion of the screen. Following the 3 minutes of incubation, an on board pipettor will deliver 1 ul of capsaicin for a final concentration equal to the EC20. Signal will be measured kinetically for an additional 2 minutes. This portion of the read is considered the allosteric enhancer portion of the screen. The FDSS reader has a standard filter set capable of measuring calcium bound Fluo-8 (ex=480 and em=520 nm).
# Chain of Transient receptor potential cation channel subfamily V member 1 (Homo sapiens) (Q8NER1 whole entry, looked up): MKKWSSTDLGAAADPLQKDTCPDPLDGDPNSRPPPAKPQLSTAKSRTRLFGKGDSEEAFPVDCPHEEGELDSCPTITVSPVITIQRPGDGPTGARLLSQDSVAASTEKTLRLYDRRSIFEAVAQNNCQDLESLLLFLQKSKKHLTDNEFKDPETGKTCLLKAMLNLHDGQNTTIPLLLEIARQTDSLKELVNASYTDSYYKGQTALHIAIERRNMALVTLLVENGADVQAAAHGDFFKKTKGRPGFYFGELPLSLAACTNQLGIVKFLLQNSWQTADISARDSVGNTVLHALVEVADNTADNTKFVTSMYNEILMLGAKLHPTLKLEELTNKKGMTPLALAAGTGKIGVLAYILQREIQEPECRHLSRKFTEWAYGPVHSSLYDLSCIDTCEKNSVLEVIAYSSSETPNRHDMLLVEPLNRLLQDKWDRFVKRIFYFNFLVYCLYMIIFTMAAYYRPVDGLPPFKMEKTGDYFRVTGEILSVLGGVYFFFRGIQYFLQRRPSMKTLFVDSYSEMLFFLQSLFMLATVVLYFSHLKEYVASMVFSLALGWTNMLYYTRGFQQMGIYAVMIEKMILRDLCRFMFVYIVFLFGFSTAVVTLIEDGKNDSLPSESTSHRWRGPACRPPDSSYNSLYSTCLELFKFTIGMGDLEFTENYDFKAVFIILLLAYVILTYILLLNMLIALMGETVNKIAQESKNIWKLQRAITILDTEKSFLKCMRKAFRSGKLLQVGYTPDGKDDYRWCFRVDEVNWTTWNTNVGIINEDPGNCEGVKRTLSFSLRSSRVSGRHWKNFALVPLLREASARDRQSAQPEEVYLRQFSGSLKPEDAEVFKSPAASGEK
row,Compound,activation
1,Cc1cccc(Nc2nnc(SCC(=O)c3c(N)n(C4CC4)c(=O)[nH]c3=O)s2)c1C,-1.01% (inactive)
2,CCc1noc(C)c1C(=O)Nc1nc2ccc(OC)cc2s1,8.32% (inactive)
3,Cn1cccc1-c1nc2ccccc2n1C,-1.64% (inactive)
4,COc1ccc(C2=NN(C(=O)CSc3nnnn3C)C(c3ccco3)C2)cc1 (centres undefined),-0.899% (inactive)
5,Cc1ccc(C(=O)NCC(c2cccs2)N(C)C)cc1S(=O)(=O)N1CCOCC1 (centres undefined),10.3% (inactive)
6,Cc1cccc(C(=O)Nc2ccc3c(c2)C(=O)N(CC(C)C)C3=O)c1,80.9% (active)
7,CC(=O)c1ccc(OCCCC(=O)Nc2ccc(C)c(S(=O)(=O)N3CCOCC3)c2)cc1,5.88% (inactive)
8,Cc1ccc(NC(=O)c2cccc(S(=O)(=O)N3CCCc4ccccc43)c2)nc1,21.4% (inactive)
9,CCc1ccc(/C=C2\SC(N3CCOCC3)=NC2=O)cc1,89.7% (active)
10,CCN(c1ccccc1)S(=O)(=O)c1cccc(C(=O)NCc2ccccc2CN2CCOCC2)c1,10.7% (inactive)
11,CCN(CC)S(=O)(=O)c1ccc(OC)c(NC(=O)CCc2c(C)noc2C)c1,-1.51% (inactive)
12,CCCCN(C(=O)c1ccc2ccccc2c1)c1c(N)n(CCCC)c(=O)[nH]c1=O,-2.14% (inactive)
13,O=C(NC1CC1)c1cccc(Br)c1,-0.868% (inactive)
14,COc1cccc(N2CCN(CC(=O)Nc3ccnn3C3CCCC3)CC2)c1,1.23% (inactive)
15,Cc1ccc(C(=O)OCC(=O)Nc2ccc(Cl)cn2)cc1S(=O)(=O)N1CCOCC1,7.43% (inactive)
16,CN(CC(=O)NC1CCN(Cc2ccccc2)CC1)S(=O)(=O)c1ccc(Cl)s1,7.2% (inactive)
17,O=C1NCC(=O)N(Cc2ccccc2)/C1=C/c1ccccc1,6.12% (inactive)
18,Cc1cccn2c(=O)c3cc(C(=O)NCC4CCCO4)c(=N)n(Cc4ccc(F)cc4)c3nc12 (centres undefined),84.1% (active)
19,CSCCC(NC(=O)c1ccco1)C(=O)NCCc1ccc(F)cc1 (centres undefined),0.184% (inactive)
20,CN(CC(=O)Nc1ccc(Cl)cc1)C(=O)c1ccc(COc2ccccc2)cc1,3.35% (inactive)
21,CC(C(=O)Nc1ccc(S(=O)(=O)N2CCCC2)cc1)N(C)Cc1ccc(F)cc1 (centres undefined),17.2% (inactive)
22,CCc1nc(C)ccc1OCC(=O)N(CC)CC,2.63% (inactive)

row,Compound,activation
1,CN(CC(=O)Nc1ccc(Cl)c(C(F)(F)F)c1)C(=O)CCC(=O)c1ccccc1,17.3% (inactive)
2,CN(C(=O)CSc1nnc(-c2ccc(C(C)(C)C)cc2)n1C)C1CCS(=O)(=O)C1 (centres undefined),1.75% (inactive)
3,COc1ccccc1Nc1cc(C(=O)NCCCN(C)C2CCCCC2)c2ccccc2n1,5.29% (inactive)
4,C[C@H](NC(=O)c1[nH]cnc1C(=O)Nc1nccs1)c1ccccc1,3.08% (inactive)
5,Cc1ccc(S(=O)(=O)NCCC(c2ccccc2)c2ccccc2)cc1C(=O)O,-2.84% (inactive)
6,Cc1csc(=O)n1CCC(=O)OCC(=O)NNC(=O)c1ccc(Br)cc1,2.91% (inactive)
7,Cc1cccc(N2C(=O)c3ccc(C(=O)Nc4cccc(C(=O)O)c4)cc3C2=O)c1,-0.654% (inactive)
8,CCCCc1ccc(NS(=O)(=O)c2cccc(C(=O)N3CCCN(C)CC3)c2)cc1,-2.57% (inactive)
9,O=C(Nc1ccncc1)c1cc(-c2ccccn2)nc2ccc(Br)cc12,0.349% (inactive)
10,COc1ccc(NC(=O)COC(=O)c2n[nH]c3ccccc23)c(OC)c1,2.58% (inactive)
11,Cc1ccccc1S(=O)(=O)N1[C@@H](c2cccc(Cl)c2)C(C(=O)O)=CC[C@H]1c1ccc(Cl)cc1,-4.35% (inactive)
12,CCN(CC(=O)Nc1ccccc1C(F)(F)F)C(=O)C1CCN(C(=O)Nc2ccccc2)CC1,1.3% (inactive)
13,CCc1ccc(C(=O)N2CCN(S(=O)(=O)c3sc(C(=O)O)c(C)c3C(=O)O)CC2)cc1,0.16% (inactive)
14,O=C(NC1Cc2ccccc2C1)c1cc(COc2cccc(C(F)(F)F)c2)on1,3.63% (inactive)
15,CC(C)c1nc(N2CCOCC2)c(C#N)c2c1COC(C)(C)C2,13.5% (inactive)
16,CC1Cc2ccccc2N1S(=O)(=O)c1cccc(C(=O)NCC(c2ccco2)N2CCCC2)c1 (centres undefined),0.253% (inactive)
17,CC(NC(=O)COC(=O)c1ccc(Cl)cc1O)c1ccc(F)cc1 (centres undefined),96.5% (active)
18,Cc1c(/C=N\NC(=O)c2cc3ccccc3o2)c2ccccc2n1C,-1.62% (inactive)
19,CC(C)n1ncc2c(C(=O)NCc3ccccc3CN(C)C)cc(C3CC3)nc21,1.42% (inactive)
20,Cc1ccc(C2=NN(C)c3nc4ccccc4n3C2)cc1,84.2% (active)
21,COc1cc(C(=O)NNC(=O)CN2C(=O)NC3(CCCC3)C2=O)cc(OC)c1OC,-0.801% (inactive)
22,COc1ccc([C@H]2CC(=O)C=C(/C=C/c3ccc(Cl)cc3)C2)cc1,6.1% (inactive)
